Screening data (PubChem)
In the library only some 21% were active in any assay of this set; here they are far more common.
Pf growth 96h: Primary qHTS for delayed death inhibitors of the malarial parasite plastid, 96 hour incubation. P. falciparum luciferase reporter growth, 96 h. Potency, µM (doses to about 28.7 µM), for the others: at the highest dose activity change, negative = inhibition, actives largely listed as inhibitors. 320,000 compounds, 6.9% hits. AID 504834, 2011; note: potency is the fitted concentration of half-maximal effect; % is set by controls: 0 for no effect and ±100 for the full control effect
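P. falciparum expressing integrated firefly luciferase, in erythrocytes at 2% hematocrit, 0.05% parasitemia, incubated with compounds 96 h at 37 C, 5% CO2. Growth inhibition read as loss of luminescence; two-generation exposure targets delayed-death apicoplast inhibitors.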
Shiga toxin inh: A qHTS for Small Molecule Inhibitors of Shiga Toxin. 290,000 compounds, 9.2% hits. AID 2315, 2010. inhibition, % at 38.7 µM. Vero cells, Shiga toxin protein synthesis inhibition reporter; in the data active = inhibition mostly above about 28%, no sharp cut-off; inactive = mostly below about 43%; note: 0% is about no effect
Pf growth 48h: Primary qHTS for delayed death inhibitors of the malarial parasite plastid, 48 hour incubation. Potency, µM (series often up to 28.7 µM), inactives show at the top dose activity change, negative = inhibition, most hits filed as inhibitors. P. falciparum luciferase growth in erythrocytes, 48 h. 310,000 compounds, 5.9% hits; note: potency is the fitted concentration of half-maximal effect; % is set by controls: 0 for no effect and ±100 for the full control effect
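In quantitative HTS format, infected erythrocytes bearing luciferase-reporter parasites were treated for a single generation at 37 C. Luminescence after adding detection reagent served as the growth measure.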
CHX counter: Cycloheximide Counterscreen for Small Molecule Inhibitors of Shiga Toxin | 300,000 compounds, 12% hits | max response, % | AID 2314, 2010 | cell reporter, cycloheximide protein synthesis inhibition counterscreen; in the data active = max response mostly above about 13%, no sharp cut-off; inactive = mostly below about 14%; note: read at 38.3 µM for the half of the compounds with a filed dose; 0% is about no effect
An asterisk follows results filed as active; ? = inconclusive; / = no result shown. Unless noted, calls come from the whole dose curve; as a rule, active = well fitted inhibition curve with a large enough effect; inconclusive = small, poorly fitted or top-dose-only effect, or another doubt; inactive = no such curve, though single readings can be large or run the other way.

SMILES	Pf growth 96h	Shiga toxin inh	Pf growth 48h	CHX counter
O=C(/C=C/c1ccc2c(c1)OCO2)NCCSCc1cccc(Cl)c1	37%	20	18%	21*
Cc1ccc(-c2nc(CN(C)C)cc(CN(C)C)c2O)cc1	?	17	6.6µM*	1
O=C(Cn1nc(C(F)F)cc1C1CC1)NCCC1=CCCCC1	3.3µM*	-28	-27%	-1
CCOC(=O)N1CCN(C(=O)c2ccc3c(=O)n(CCc4ccccc4)c(=S)[nH]c3c2)CC1	8.3µM*	-2	?	-1
O=c1c2ccccc2[nH]c(=S)n1CCN1CCCC1	5%	55	-4%	0
O=C(Cn1ncc2c(=O)oc3ccccc3c21)Nc1nc2ccccc2s1	?	10	9%	3
O=C(NCCc1ccc(Cl)cc1)Nc1ccc(F)cc1	-1%	50	15µM*	29*
CCC(C)C(NC(=O)OC(C)(C)C)C(=O)NC1COC2CC(n3cc(F)c(=O)[nH]c3=O)OC12 (configuration not stated)	/	6	/	-1
O=C(N/N=C1/CN2CCC1CC2)c1cc2ccccc2cc1O	32%	-13	13µM*	-4
CCCCN=Cc1sc2ccc(OCC)cc2c1O	?	67*	50%	69*
CCN(CC(=O)Nc1ccc2c(c1)OCCO2)C(=O)c1ccc([N+](=O)[O-])s1	?	/	-14%	/
COc1ccc(CCNCC2C(Oc3ccc(Cl)cc3)C(=O)N2c2ccccc2C)cc1OC (configuration not stated)	?	-25	?	-2
CCOC(=O)N1CCN(C(=O)c2ccc3c(=O)n(Cc4ccc(Cl)cc4)c(=S)[nH]c3c2)CC1	57%	10	1%	-2
Cc1ccc(S(=O)(=O)NCC(=O)OCC(=O)Nc2ccc3c(c2)OCCO3)cc1	0%	/	3%	/
FC(F)(F)c1ccc2c(c1)[nH]c(=S)n2C1CC1	74%	-22	-9%	-1
CCc1c(C(=O)NNC(=S)NC2CCCCC2)csc1C	-3%	3	20%	10
COc1ccc(C2c3ccc4ccccc4c3Oc3ncn(CCN(C)C)c(=N)c32)cc1 (configuration not stated)	?	-16	2.3µM*	-10
O=C(NCc1ccc(Cl)cc1)N1CCc2ccccc2C1	8%	30	1%	29*
COC(=O)NCC(C)OC(=O)Nc1ccc(Cl)cc1 (configuration not stated)	?	55*	-20%	11
CCOCCCNC(=O)c1ccc2c(c1)N=C(CC)c1cc(Br)ccc1S2	?	-18	4.1µM*	-3
CCOC(=O)N1CCN(C(=O)c2ccc(Cn3c(=S)[nH]c4ccc(Br)cc4c3=O)cc2)CC1	3.7µM*	-3	12µM*	1
C[n+]1c(-c2ccccc2)cc(-c2ccc(Cl)cc2)cc1-c1ccccc1	?	13	1.7µM*	12
c1ccc(-c2cc(-c3ccccc3)[n+](-c3ccccc3)c(-c3ccccc3)c2)cc1	0.37µM*	7	0.29µM*	-2
Cc1cc(C)n(C(C)CC(=O)Nc2ccc3c(c2)OCCO3)n1 (configuration not stated)	-8%	18	20%	27
CC(CNC(=O)COc1ccccc1)OC(=O)Nc1cccc(Cl)c1 (configuration not stated)	?	8	-1%	1
SMILES	Pf growth 96h	Shiga toxin inh	Pf growth 48h	CHX counter
N#C/C(=C\c1ccco1)c1nc2ccccc2s1	0%	110*	59%	70*
CC(C)OP(=O)(OC(C)C)C1(O)C(=O)Nc2ccccc21 (configuration not stated)	2.6µM*	-8	-1%	-4
CCOc1ccccc1NC(=O)CSc1nnc(-c2ccccc2Cl)n1Cc1ccco1	2%	-17	?	5
CCOc1ccc(C(=O)NCC(=O)NCC2CCCCC2)cc1OCC	-9%	-6	-2%	-4
CCc1ccc(NC(=O)C(CC)Sc2nc3cc4c(cc3c(=O)n2Cc2ccco2)OCO4)cc1 (configuration not stated)	2.6µM*	-6	/	-4
CCc1cc(C(=O)NNC(=S)NC2CCCCC2)cs1	-100%	54*	153%	46*
COP(=O)(c1ccc(N(C)C)cc1)C(O)c1ccccc1 (configuration not stated)	?	-4	?	-4
Cc1ccc(NC(=O)OCCNC(=O)OC(C)C)cc1	-30%	81*	99%	42*
CN(C)CCCN(C(=O)c1ccc(S(=O)(=O)N(C)C2CCCCC2)cc1)c1nc2ccc(F)cc2s1	?	4	?	-3
Cc1nnsc1SCCNC(=O)Nc1ccc(Cl)cc1	?	82*	?	24*
COC(=O)c1ccccc1NC(=O)C1CC(c2ccccc2O)=NO1 (configuration not stated)	/	10	?	-1
C=CCn1c(SCC2CCCCO2)nc2sc(CC)cc2c1=O (configuration not stated)	?	-5	?	-1
CC12CCC(=O)N1C(C(=O)Nc1cc(C(F)(F)F)ccc1N1CCCCC1)CS2 (configuration not stated)	?	/	9.3µM*	/
Cc1ccc2c(c1)N(C(=O)CCC(=O)NC1CCCCCC1)CC(C)O2 (configuration not stated)	6%	9	-22%	-1
Cc1nnc(C)n1/N=C/c1ccc2c(c1)OCCO2	16%	-11	3%	3
CC(=O)Nc1scc(-c2ccccc2)[n+]1-c1ccc(C)cc1	50%	-5	6%	9
CC1CCCN(C(=O)Cn2nnc(-c3ccc(N(C)C)cc3)n2)C1 (configuration not stated)	?	4	?	0
CN(C)CCCN(C(=O)c1ccc(S(=O)(=O)N(C)C2CCCCC2)cc1)c1nc2ccc(Br)cc2s1	?	8	13µM*	-1
CCc1ccc(CNC(=O)C2Cc3cc(S(=O)(=O)N4CCCC4)ccc3N2C(C)=O)cc1 (configuration not stated)	?	4	-5%	-3
CNC(=S)N/N=C/c1ccc2c(c1)OCCO2	58%	73*	47%	36*
COc1ccc(NC(=O)N2CCc3ccccc3C2)cc1OC	?	9	-2%	9
COc1ccc(NC(=O)NCc2ccc(Cl)cc2)cc1	3%	2	12%	6
CCN(CC)S(=O)(=O)c1cccc(C(=O)Nc2ccc(S(=O)(=O)NC3=NCCCCC3)cc2)c1	6.6µM*	/	?	/
Cc1nn(C)c(C(=O)NNC(=S)NC2CCCCC2)c1Br	5.2µM*	61*	82%	45*
COc1ccc(NC(=O)C(=O)NCCO)cc1Cl	20%	15	8%	1
CC1(C)Oc2ccc3ccc(=O)oc3c2[C@@H](O)[C@@H]1O	70%	/	?	/
COc1cc(NC(=O)C2CC2)c(OC)cc1NC(=O)CCC(=O)NC1CCN(Cc2ccccc2)CC1	346%	-9	16%	-1
CN(/N=C/c1ccc(Cl)cc1)c1ncc(Cl)cc1C(F)(F)F	10%	1	?	11*
